The panel holds about 83,000 compounds, 20% with a hit somewhere; the sample as a whole holds those more often.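 48-hour exposure, single concentration, 96-well plates; percent growth endpoint where 0 means no net growth. Active: below 10.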 A number with no mark means an inactive call. Activity calls are given as the source filed them.
What was measured:
Assay in all cases: NCI-60 one-dose screen, 48 h (100 = growth as untreated, 0 = no growth, -100 = all killed)
[1] = tested on: T-47D breast; details: 10 µM unless noted
[2] = tested on: BT-549 breast; details: 10 µM unless noted
[3] = tested on: MDA-MB-435 melanoma; details: 10 µM unless noted
[4] = tested on: SW-620 colon; details: 10 µM unless noted
[5] = tested on: MCF7 breast; details: 10 µM unless noted
[6] = tested on: HCT-116 colon; details: 10 µM unless noted
[7] = tested on: HCC-2998 colon; details: 10 µM
[8] = tested on: KM12 colon; details: 10 µM unless noted

Structure (SMILES)	growth [1]	growth [2]	growth [3]	growth [4]	growth [5]	growth [6]	growth [7]	growth [8]
CC(C)CC(=O)Nc1n[nH]c2c1CN(C(=O)C1CCN(C)CC1)C2(C)C	-3% (active)	33.7%	12%	9.91% (active)	3.99% (active)	2.94% (active)	13.1%	9.26% (active)
Cn1ccnc1C(=O)/C=C/c1ccc(CC(=O)Nc2ccc(Br)cc2)cc1	4.43% (active)	12.1%	45.6%	4.81% (active)	12%	12%	15.3%	4.87% (active)
CCN1/C(=C/C=C/c2n(-c3ccccc3)c3ccc(-c4nc5ccccc5s4)cc3[n+]2CC)N(c2ccccc2)c2ccc(-c3nc4ccccc4s3)cc21	5.56% (active)	-5.34% (active)	-41.1% (active)	16.7%	11.2%	10.8%	33.3%	10.6%
CC(C)(C)c1ccc(Cn2cc(CSc3nc4ccccc4s3)nn2)cc1	73.4%	87.7%	106%	97.3%	91.4%	121%	104%	101%
O=C(c1ccc(/C=C/c2n[nH]c3ccccc23)cc1)N1CCNCC1	84.1%	22.6%	38.7%	11.7%	24%	17.7%	66.3%	8.09% (active)
CC[C@H](CO)Nc1nc(NCc2ccccc2)c2ncn(C(C)C)c2n1	48.4%	78.1%	83.6%	69.3%	31.5%	30.1%	74.5%	47.6%
COC[C@@H](C)n1c(C2CCOCC2)nc2c1C1C=C(OC)C(c3c(C)noc3C)=CC1N=C2 (stereo partly specified)	44.6%	62.6%	41.6%	72.1%	15.5%	53.4%	52.7%	43%
Cc1ccc2oc(=O)cc(-c3cc(-c4cc5ccccc5oc4=O)nc(N)c3C#N)c2c1	59.7%	57.2%	65.7%	83.5%	78.1%	51.4%	93%	65.7%
NC1=Nc2cc(OCCCN3Cc4ccccc4C3)c(OCC3CC3)cc2C12CCCC2	2.41% (active)	68.6%	38.1%	76.3%	47.5%	32.9%	1.52% (active)	69.6%
N#Cc1c(-c2ccc(C(F)(F)F)cc2)cc(NCC2CCS(=O)(=O)CC2)n2c1nc1ccccc12	64.3%	64.9%	92.8%	93.3%	85.6%	74.9%	91.9%	98.4%
COc1cc(C(=O)NNC(=O)c2ccc(NC(=O)CCl)cc2)cc(OC)c1OC	64.3%	66.8%	92.5%	65.5%	61.8%	44.5%	88.7%	99.7%
COC(=O)C1CCc2sc3ncnc(Nc4cn[nH]c4C(=O)Nc4ccc(CN5CCN(C)CC5)cc4)c3c21 (stereo unspecified)	17.8%	-0.677% (active)	22.3%	-10.9% (active)	4.8% (active)	3.34% (active)	27.2%	9.84% (active)
Cc1c(Cn2c(C)nc3c(C(=O)O)cc(N4CCOCC4)cc32)cccc1C(F)(F)F	69.2%	70.9%	106%	102%	92.6%	92.1%	103%	103%
O=C(Cc1ccc(-c2ccc(OCCN3CCOCC3)cc2)cn1)NCc1ccccc1	34.2%	3.61% (active)	-21.8% (active)	21.3%	10.7%	6.1% (active)	8.15% (active)	6.91% (active)
CN1[C@@H]2CC[C@H]1/C(=C\c1ccccc1)C1=C2[C@@H](c2ccccc2)C(C#N)=C(N)O1	58.6%	67%	98.5%	98.2%	85.2%	49.9%	87.7%	85.3%
COc1cc(-c2cc(-c3ccc(Nc4ccnc5cc(Cl)ccc45)cc3)nc(N3CCOCC3)n2)cc(OC)c1OC	12.8%	24.4%	-35% (active)	1.68% (active)	4.34% (active)	-63.3% (active)	18.7%	25.2%

Structure (SMILES)	growth [1]	growth [2]	growth [3]	growth [4]	growth [5]	growth [6]	growth [7]	growth [8]
CO/C=C/C(=O)c1cc2cnc3c(=N)cc(NC(=O)C(C)C)c([nH]1)c23	-53.1% (active)	-58.9% (active)	-27.5% (active)	-47.8% (active)	1.14% (active)	-55.4% (active)	-21% (active)	-23.9% (active)
COc1ccc(Cc2cc(-c3ccccc3C)n[nH]c2=O)cc1	94.4%	132%	117%	103%	95.4%	98%	110%	97.9%
Cc1nc(NC(=O)N2CCC[C@H]2C(N)=O)sc1-c1ccnc(C(C)(C)C(F)(F)F)c1	-34.7% (active)	50.2%	49.3%	41.7%	13.9%	26.4%	48.6%	57.6%
CC(N)C(Cc1ccc(Cl)cc1)c1ccc(Cl)cc1 (stereo unspecified)	54.8%	77.6%	56.5%	57.3%	91.1%	35%	-6.15% (active)	63%
COc1ccc(F)c(F)c1C(=O)c1cnc(NC2CCN(S(C)(=O)=O)CC2)nc1N	-3.23% (active)	-11.8% (active)	-33.3% (active)	0.808% (active)	2.53% (active)	4.77% (active)	-26.5% (active)	4.84% (active)
CN1C/C=C\CCOc2cccc(c2)-c2ccnc(n2)Nc2cccc(c2)C1	-42.4% (active)	-69.4% (active)	-85.2% (active)	-5.5% (active)	-33% (active)	-50% (active)	-40% (active)	-53.3% (active)
CCN(CC)CCN1C(=O)c2cccc3c(-c4ccc5c(c4)ncn5C4CCCCC4)ccc(c23)C1=O	-9.17% (active)	4.57% (active)	17%	11.2%	-7% (active)	-66.1% (active)	36.7%	24.3%
NC(=O)c1n[nH]n2c1nc(=O)c1c3c(sc12)CCCC3	96.2%	98.3%	117%	100%	92.3%	104%	104%	104%
Cc1ccc(NC(=O)NC(=O)CSc2nc3ccccc3nc2C)cc1	40.9%	59.9%	74.1%	78.3%	52.4%	17.1%	72.1%	76.5%
COc1cc2cc(NCc3ccc(Cl)cc3)nc(C)c2cc1OC	47.1%	30.8%	10.9%	19.3%	51.8%	8.8% (active)	27.2%	37.2%
CCCCn1c(C)nc2cc(Nc3nc(N4CCCCC4)nc4nc[nH]c34)ccc21	6.78% (active)	18%	37.4%	79%	32.5%	48.8%	66.2%	38.1%
Cc1cccc(C)c1N1C(c2ccccc2)=NNC12C=CC(=O)c1c(O)cccc12 (stereo unspecified)	96.2%	44.7%	-90.1% (active)	103%	78.7%	45.3%	98.5%	75.9%
COc1cc(Nc2ncc(F)c(Nc3ccc4c(n3)N(COP(=O)(O)O)C(=O)C(C)(C)O4)n2)cc(OC)c1OC	14.4%	1.78% (active)	26.5%	38.2%	25.7%	22.1%	66.8%	11.7%
Cc1nc2ccc(-n3ncc(C(=O)c4cc5ccccc5[nH]4)c3N)cc2[nH]1	34.9%	54%	62.8%	43.7%	44.2%	27.1%	68.8%	17.3%
Cc1cc(N(CCNc2ccnc3cc(Cl)ccc23)Cc2ccc3c(c2)OCO3)nc(N2CCN(C)CC2)n1	-36.9% (active)	21.6%	-62.6% (active)	2.88% (active)	15.3%	9.43% (active)	-30.8% (active)	62.6%
C[C@@]1(C(=O)Nc2ccc(F)nc2)CCCN1c1nc(Nc2cc(C3CC3)[nH]n2)c2cccn2n1	7.7% (active)	27.3%	38.1%	16.4%	17.9%	7.82% (active)	42.2%	-23.6% (active)
